A short description of experiment [1]: AP1 Signaling Pathway (AID 357; active = well fitted curve in either direction with a large enough effect, not every such curve was filed as active;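 note: ME-180 reporter cells stimulated with EGF at its EC50 level; % is set by controls: 0 for no effect and ±100 for the full control effect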). As to conditions: ME-180 AP-1-bla reporter, EGF-induced, beta-lactamase ratio, 5 h; at 7.69 µM (top of the series) unless noted. The gist of the method:
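Beta-lactamase reporter under AP-1 response element, ME-180 background. Stimulus: EC50 EGF. Compound exposure 5 h, 37 °C. Detection: CCF4, 2.5 h RT, 460/530 nm. Values: AC50 from titration.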

A short description of experiment [2]: NFAT Signaling Pathway (AID 444; active = well fitted curve in either direction with a large enough effect, not every such curve was filed as active;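 note: carbachol stimulus at about its EC50 of 1 µM final; % is set by controls: 0 for no effect and ±100 for the full control effect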). As to conditions: Jurkat NFAT-bla M1, carbachol, beta-lactamase ratio, 5 h; at 7.69 µM (top of the series) unless noted. The method, boiled down: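 Read-out: CCF4 FRET ratio (460 nm/530 nm) after 1 h RT dye loading, used for %activity and AC50 from titration series. Cells: Jurkat NFAT-β-lactamase/M1 line, treated with compound plus 1 uM carbachol for 5 h, 37 °C.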

Experiment [3] is described as follows: Stat Signaling Pathway (AID 446; active = well fitted curve in either direction with a large enough effect, not every such curve was filed as active;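 note: ME-180 cervical cancer cells given 40 pM IL-6 alongside compound; SIE-controlled beta-lactamase reporter measured as 460/530 nm FRET emission ratio; % is set by controls: 0 for no effect and ±100 for the full control effect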). To be noted: ME-180 (cervical carcinoma) SIE beta-lactamase reporter, IL-6 stimulated, 5 h; at 7.69 µM (top of the series) unless noted. The gist of the method: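 FRET read-out (405 nm excitation, 460/530 nm emission) of a beta-lactamase reporter under a STAT-inducible element in ME-180 cervical carcinoma cells. Cells with compound receive 40 pM IL-6 for 5 h. Values are normalised to AC90 stimulation and AC90 JAK-inhibitor controls.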

The target of experiment [4] is Glucocorticoid receptor (Homo sapiens) (UniProt P04150). Nature of the experiment: GR-GFP Redistribution (AID 450;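 active = compounds whose dose series gives a full or clear partial fitted curve of increased nuclear translocation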; note: potency is the fitted concentration of half-maximal effect). As to conditions: U2OS GR-GFP nuclear translocation, laser cytometry, 2 h.
Sequence of Glucocorticoid receptor (Homo sapiens) (P04150 whole entry, looked up): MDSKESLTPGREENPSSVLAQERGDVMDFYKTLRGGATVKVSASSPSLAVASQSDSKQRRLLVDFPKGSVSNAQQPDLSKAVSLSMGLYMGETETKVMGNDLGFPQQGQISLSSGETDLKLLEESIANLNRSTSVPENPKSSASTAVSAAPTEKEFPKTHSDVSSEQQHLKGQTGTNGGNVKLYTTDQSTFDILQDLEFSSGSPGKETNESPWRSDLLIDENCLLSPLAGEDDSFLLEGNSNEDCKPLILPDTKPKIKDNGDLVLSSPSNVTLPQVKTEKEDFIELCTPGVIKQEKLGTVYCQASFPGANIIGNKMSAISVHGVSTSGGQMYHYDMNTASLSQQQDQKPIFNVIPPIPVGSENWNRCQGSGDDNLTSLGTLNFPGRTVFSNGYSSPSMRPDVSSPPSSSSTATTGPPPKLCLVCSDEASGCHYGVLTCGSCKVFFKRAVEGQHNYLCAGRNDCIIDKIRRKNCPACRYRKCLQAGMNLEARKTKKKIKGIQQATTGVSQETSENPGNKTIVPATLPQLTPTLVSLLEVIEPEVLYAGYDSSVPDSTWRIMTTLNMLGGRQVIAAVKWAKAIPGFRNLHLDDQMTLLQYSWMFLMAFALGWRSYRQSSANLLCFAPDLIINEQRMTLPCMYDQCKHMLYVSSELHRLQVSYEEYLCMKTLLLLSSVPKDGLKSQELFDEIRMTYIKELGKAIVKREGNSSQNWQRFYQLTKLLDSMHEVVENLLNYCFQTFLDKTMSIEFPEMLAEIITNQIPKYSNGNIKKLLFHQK
Experiment [5] shares this target. Nature of the experiment: GR-EFC Redistribution (AID 451; calls by dose curve; note: potency is the fitted concentration of half-maximal effect). To be noted: CHO-K1 GR-EFC translocation, beta-gal luminescence, 2 h. The method, boiled down:
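Translocation of GR-ED fusion to nuclear EA restores b-gal, read by luminescence after 1 h room-temperature detection. Engineered CHO-K1 biosensor cells, 1,000/well, exposed 2 h at 37 C to titrations up to 46 uM final.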

Experiment [6] concerns the target Mitogen-activated protein kinase 10 (Mus musculus) (UniProt Q61831). Put plainly: JNK3 AlphaScreen Assay (AID 530; active = well fitted curve in either direction with a large enough effect, not every such curve was filed as active;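 note: kinase came from lysate of stimulated human HepG2 cells; signal reports phosphorylation of biotinylated GST-cJun 1-79 at Ser73 with 10 µM ATP; % is set by controls: 0 for no effect and ±100 for the full control effect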). The gist of the method: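 Kinase buffer: 20 mM Tris-HCl pH 7.6, 10 mM MgCl2, 1 mM DTT, 0.1 mM Na3VO4, 0.01% Tween-20; ATP 10 uM. Substrate biotin-GST-cJun(1-79), enzyme from activated HepG2 lysates. Detection by Ser73 phospho-antibody AlphaScreen.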
A general note: Bead proximity is the source of the signal in Alpha formats.

For experiment [7], the target named is 3',5'-cyclic-AMP phosphodiesterase 4B (Homo sapiens) (UniProt Q07343). Put plainly: qHTS Assay for Inhibitors of PDE-IV (AID 607; active = well fitted activation curve with a large enough effect in the main read-out, with a control signal flat, not every such curve was filed as active; note: % of control where 0% means no effect). The gist of the method: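 Cell-based read-out of cAMP via a modified cyclic nucleotide-gated channel and membrane potential dye (535/590 nm) in HEK293 cells expressing PDE4 endogenously. Compounds tested up to 22.9 uM final; 100 uM RO 20-1724 reference.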
Sequence of 3',5'-cyclic-AMP phosphodiesterase 4B (Homo sapiens) (Q07343 whole entry, looked up): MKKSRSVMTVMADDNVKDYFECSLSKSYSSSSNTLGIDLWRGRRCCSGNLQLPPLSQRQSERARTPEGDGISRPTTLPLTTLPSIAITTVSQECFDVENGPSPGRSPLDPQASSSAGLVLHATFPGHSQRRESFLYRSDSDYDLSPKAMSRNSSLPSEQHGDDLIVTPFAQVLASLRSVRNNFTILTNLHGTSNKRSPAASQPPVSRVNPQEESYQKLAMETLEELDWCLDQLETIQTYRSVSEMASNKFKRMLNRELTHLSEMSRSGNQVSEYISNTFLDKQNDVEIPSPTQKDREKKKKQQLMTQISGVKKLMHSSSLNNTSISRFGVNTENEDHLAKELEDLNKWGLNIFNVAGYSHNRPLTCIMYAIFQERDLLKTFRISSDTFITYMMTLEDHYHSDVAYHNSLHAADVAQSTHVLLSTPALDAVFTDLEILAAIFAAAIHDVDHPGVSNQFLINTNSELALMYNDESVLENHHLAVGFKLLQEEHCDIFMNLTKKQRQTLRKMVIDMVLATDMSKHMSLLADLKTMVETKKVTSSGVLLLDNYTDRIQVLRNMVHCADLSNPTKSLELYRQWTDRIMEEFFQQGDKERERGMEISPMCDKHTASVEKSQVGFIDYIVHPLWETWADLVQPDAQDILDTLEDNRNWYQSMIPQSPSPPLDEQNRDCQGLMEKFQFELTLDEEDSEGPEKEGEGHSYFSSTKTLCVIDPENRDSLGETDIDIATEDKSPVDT

The target of experiment [8] is Cytochrome P450 3A4 (Homo sapiens) (UniProt P08684). Put plainly: qHTS Assay for Inhibitors and Substrates of Cytochrome P450 3A4 (AID 884). Note: potency is the fitted concentration of half-maximal effect; nearly all actives have a fitted effect of over 50% in size. The method, boiled down: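 Luminescent readout of luciferin produced by CYP3A4 (20 nM) dealkylation of Luciferin-PPXE, 25 uM (its KM). NADPH-driven reaction ran 60 min at RT after 10 min compound preincubation; data scaled to 57 uM ketoconazole as 100% inhibition.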
Sequence of Cytochrome P450 3A4 (Homo sapiens) (P08684 whole entry, looked up): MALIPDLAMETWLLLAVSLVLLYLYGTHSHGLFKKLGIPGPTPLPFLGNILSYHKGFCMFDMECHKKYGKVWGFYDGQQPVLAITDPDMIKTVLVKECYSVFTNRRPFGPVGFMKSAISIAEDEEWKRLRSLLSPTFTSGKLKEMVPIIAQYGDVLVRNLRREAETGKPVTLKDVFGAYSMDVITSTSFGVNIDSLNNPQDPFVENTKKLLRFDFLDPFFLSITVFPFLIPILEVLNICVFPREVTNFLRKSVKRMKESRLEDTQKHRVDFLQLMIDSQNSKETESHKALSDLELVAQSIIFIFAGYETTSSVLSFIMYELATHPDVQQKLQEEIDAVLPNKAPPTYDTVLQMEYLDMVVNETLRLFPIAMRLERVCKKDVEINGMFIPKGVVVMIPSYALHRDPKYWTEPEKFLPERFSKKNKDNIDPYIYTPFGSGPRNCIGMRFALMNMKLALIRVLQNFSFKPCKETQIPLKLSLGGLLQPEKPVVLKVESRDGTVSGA
A general note: Quantitative high-throughput screening tests each substance at several concentrations.

Experiment [9] deals with Dual specificity protein kinase CLK4 (Homo sapiens) (UniProt Q9HAZ1). Put plainly: qHTS Assay for Inhibitors of CDC-like Kinase 4 (Kinase-Glo Assay) (AID 1770). Note: nearly all actives have a fitted effect of over 65% in size. Note: potency is the fitted concentration of half-maximal effect. The gist of the method:
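Recombinant human Clk4 (25 nM) phosphorylated RS repeat peptide (100 uM) with 1 uM ATP in Tris pH 7.5/MgCl2/EGTA/DTT/Triton buffer for 4.5 h at room temperature. Residual ATP was quantified by Kinase-Glo luciferase luminescence.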

For experiment [10], the target named is Ubiquitin carboxyl-terminal hydrolase 1 (Homo sapiens) (UniProt O94782). Nature of the experiment: Inhibitors of USP1/UAF1: Pilot qHTS (AID 504865). Note: nearly all actives have a fitted effect of over 35% in size. Note: potency is the fitted concentration of half-maximal effect. The method, boiled down:
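USP1/UAF1 complex (1nM) preincubated with compound 15 min at room temperature, then Ub-Rho substrate (150nM final) added. Fluorescence read kinetically at 480/540 nm, 6 reads every 60 seconds. Buffer: 50mM HEPES pH 7.8, 0.5mM EDTA, 0.1 mg/ml BSA, 1mM TCEP, 0.01% Tween-20.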

A short description of experiment [11]: Primary qHTS for small molecule stabilizers of the endoplasmic reticulum resident proteome: Secreted ER Calcium Modulated Protein (SERCaMP) assay (AID 1508630). Note: % is set by controls: 0 for no effect and ±100 for the full control effect. The method, boiled down:
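The SH-SY5Y reporter protocol was run at 3 concentrations up to 38.3 uM (primary) or 11 concentrations (follow-up): 16 h compound, 100 nM thapsigargin for 4 h, then extracellular luciferase luminescence.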

In experiment [12] the target is Cytochrome P450 1A2 (Homo sapiens) (UniProt P05177). Put plainly: p450-cyp1a2 (AID 410; calls by dose curve; note: potency is the fitted concentration of half-maximal effect). The gist of the method:
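Read-out is luminescence from luciferin produced by CYP1A2 demethylation of Luciferin-ME (100uM, at Km). Detection reagent stopped the 60 min NADPH-dependent reaction; signals were normalized to 57 uM furafylline.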

For experiment [13], the target named is Cytochrome P450 3A4 (Homo sapiens) (UniProt P08684). Nature of the experiment: qHTS Assay for Activators of Cytochrome P450 3A4 (AID 885). Note: nearly all actives have a fitted effect of over 65% in size. The method, boiled down: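 Luminescent readout of luciferin formed from 25 uM Luciferin-PPXE (KM level) by 20 nM CYP3A4 in 200 mM KPO4, with 60 min NADPH-driven reaction at room temperature after 10 min compound exposure. Ketoconazole (57 uM) defined 100% inhibition.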

For experiment [14], the target named is Cytochrome P450 2C19 (Homo sapiens) (UniProt P33261). Nature of the experiment: qHTS Assay for Inhibitors and Substrates of Cytochrome P450 2C19 (AID 899). Note: potency is the fitted concentration of half-maximal effect; nearly all actives have a fitted effect of over 60% in size. The gist of the method: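 Reactions contain 5nM enzyme, 10uM Luciferin-H EGE (KM) and 50mM KPO4; compound preincubates 10 min at 37C, NADPH regeneration starts turnover for 60 min. Luminescence after detection reagent gives activity.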
Sequence of Cytochrome P450 2C19 (Homo sapiens) (P33261 whole entry, looked up): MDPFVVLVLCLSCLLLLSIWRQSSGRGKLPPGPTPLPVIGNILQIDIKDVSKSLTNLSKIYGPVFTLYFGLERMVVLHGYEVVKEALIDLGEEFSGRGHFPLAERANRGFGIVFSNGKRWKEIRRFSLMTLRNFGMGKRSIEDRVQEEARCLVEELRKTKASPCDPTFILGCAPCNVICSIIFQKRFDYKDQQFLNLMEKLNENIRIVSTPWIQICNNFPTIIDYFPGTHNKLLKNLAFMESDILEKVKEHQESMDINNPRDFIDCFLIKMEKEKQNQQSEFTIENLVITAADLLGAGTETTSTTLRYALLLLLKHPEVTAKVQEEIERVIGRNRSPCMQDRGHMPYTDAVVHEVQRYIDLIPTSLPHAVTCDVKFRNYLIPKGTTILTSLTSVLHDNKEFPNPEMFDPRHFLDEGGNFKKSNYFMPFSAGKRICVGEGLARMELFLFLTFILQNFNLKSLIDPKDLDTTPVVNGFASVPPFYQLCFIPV

Experiment [15] addresses Dual specificity protein kinase CLK4 (Homo sapiens) (UniProt Q9HAZ1). Nature of the experiment: qHTS Assay for Inhibitors of CDC-like Kinase 4 (ADP-FP Assay) (AID 1795). Note: nearly all actives have a fitted effect of over 60% in size. Note: potency is the fitted concentration of half-maximal effect. The gist of the method:
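Recombinant human Clk4 (6.25 nM) phosphorylated RS repeat peptide (100 uM) with 1 uM ATP in Tris pH 7.5/MgCl2/EGTA/DTT/Triton buffer for one hour. ADP was quantified by Transcreener competitive fluorescence polarization against an ADP calibration curve.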

Experiment [16] deals with Lysosomal acid glucosylceramidase (Homo sapiens) (UniProt P04062). Put plainly: Glucocerebrosidase-p2 (AID 348; in the data active = potency below about 10 µM; note: potency is the fitted concentration of half-maximal effect). As to conditions: purified GBA, blue fluorogenic substrate, 40 min. The method, boiled down: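 Normal human glucocerebrosidase (0.2 nM) with blue fluorogenic substrate (80 uM final) in citrate/phosphate pH 5.9 with 10mM sodium taurocholate, 0.01% tween-20; 40 min RT, NaOH/glycine stop; fluorescence Ex 365/Em 440; AC50 from a titration from 0.6 nM upwards.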
Sequence of Lysosomal acid glucosylceramidase (Homo sapiens) (P04062 whole entry, looked up): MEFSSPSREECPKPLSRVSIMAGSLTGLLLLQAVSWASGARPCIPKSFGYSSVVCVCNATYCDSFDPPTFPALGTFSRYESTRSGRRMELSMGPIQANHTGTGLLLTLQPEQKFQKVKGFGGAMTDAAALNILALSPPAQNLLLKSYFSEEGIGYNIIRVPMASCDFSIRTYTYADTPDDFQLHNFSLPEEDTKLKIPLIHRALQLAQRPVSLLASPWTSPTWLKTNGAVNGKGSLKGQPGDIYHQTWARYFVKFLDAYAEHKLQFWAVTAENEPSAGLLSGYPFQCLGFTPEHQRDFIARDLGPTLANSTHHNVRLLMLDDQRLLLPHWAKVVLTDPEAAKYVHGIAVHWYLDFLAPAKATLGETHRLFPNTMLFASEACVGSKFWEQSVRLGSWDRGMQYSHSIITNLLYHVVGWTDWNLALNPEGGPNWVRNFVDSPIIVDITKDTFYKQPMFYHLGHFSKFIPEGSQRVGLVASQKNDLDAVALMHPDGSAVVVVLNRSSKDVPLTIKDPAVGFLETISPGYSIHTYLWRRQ

Structures are written as SMILES. A number with no mark means an inactive call. Records with an inconclusive call do not appear. Active and inactive are the calls of the source. Unless noted, calls come from the whole dose curve; as a rule, active = well fitted curve in the direction sought with a large enough effect; inconclusive = small, poorly fitted or top-dose-only effect, or another doubt; inactive = no such curve, though single readings can be large; an effect the other way counts as inactive or inconclusive.

Sequence of Ubiquitin carboxyl-terminal hydrolase 1 (Homo sapiens) (O94782 whole entry, looked up): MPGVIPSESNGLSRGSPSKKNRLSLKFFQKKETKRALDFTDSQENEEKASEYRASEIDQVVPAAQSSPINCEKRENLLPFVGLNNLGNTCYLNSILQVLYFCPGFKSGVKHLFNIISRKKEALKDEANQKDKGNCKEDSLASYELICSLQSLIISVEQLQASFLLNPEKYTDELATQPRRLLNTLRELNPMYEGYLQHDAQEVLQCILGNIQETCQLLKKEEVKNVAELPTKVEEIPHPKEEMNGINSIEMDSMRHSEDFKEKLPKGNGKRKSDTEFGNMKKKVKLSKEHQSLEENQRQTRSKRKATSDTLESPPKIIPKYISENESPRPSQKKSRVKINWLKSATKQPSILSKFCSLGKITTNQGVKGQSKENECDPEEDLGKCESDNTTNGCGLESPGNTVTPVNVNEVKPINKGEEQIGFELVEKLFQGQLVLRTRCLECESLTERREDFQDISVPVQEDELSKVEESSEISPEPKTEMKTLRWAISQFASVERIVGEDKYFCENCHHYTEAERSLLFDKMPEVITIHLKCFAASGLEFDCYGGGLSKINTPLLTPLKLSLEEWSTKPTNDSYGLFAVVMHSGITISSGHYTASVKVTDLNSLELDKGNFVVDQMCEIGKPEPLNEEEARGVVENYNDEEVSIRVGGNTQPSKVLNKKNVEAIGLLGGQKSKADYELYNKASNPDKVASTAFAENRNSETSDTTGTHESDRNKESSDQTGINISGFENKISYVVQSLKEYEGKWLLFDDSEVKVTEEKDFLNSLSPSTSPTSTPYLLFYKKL
Sequence of Cytochrome P450 1A2 (Homo sapiens) (P05177 whole entry, looked up): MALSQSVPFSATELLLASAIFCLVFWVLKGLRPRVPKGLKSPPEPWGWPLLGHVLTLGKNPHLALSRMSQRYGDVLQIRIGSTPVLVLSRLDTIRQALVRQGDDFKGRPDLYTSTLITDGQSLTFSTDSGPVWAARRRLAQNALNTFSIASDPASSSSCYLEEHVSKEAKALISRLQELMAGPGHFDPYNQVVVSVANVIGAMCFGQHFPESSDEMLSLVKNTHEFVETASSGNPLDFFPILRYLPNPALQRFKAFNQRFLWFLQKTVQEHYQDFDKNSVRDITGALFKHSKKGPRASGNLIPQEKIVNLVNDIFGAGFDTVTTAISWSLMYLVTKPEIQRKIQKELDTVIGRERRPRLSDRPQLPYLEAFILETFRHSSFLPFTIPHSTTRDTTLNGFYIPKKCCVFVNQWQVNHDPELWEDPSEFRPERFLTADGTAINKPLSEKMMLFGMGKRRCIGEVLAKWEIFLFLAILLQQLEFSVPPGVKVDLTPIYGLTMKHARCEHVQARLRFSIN
Sequence of Dual specificity protein kinase CLK4 (Homo sapiens) (Q9HAZ1 whole entry, looked up): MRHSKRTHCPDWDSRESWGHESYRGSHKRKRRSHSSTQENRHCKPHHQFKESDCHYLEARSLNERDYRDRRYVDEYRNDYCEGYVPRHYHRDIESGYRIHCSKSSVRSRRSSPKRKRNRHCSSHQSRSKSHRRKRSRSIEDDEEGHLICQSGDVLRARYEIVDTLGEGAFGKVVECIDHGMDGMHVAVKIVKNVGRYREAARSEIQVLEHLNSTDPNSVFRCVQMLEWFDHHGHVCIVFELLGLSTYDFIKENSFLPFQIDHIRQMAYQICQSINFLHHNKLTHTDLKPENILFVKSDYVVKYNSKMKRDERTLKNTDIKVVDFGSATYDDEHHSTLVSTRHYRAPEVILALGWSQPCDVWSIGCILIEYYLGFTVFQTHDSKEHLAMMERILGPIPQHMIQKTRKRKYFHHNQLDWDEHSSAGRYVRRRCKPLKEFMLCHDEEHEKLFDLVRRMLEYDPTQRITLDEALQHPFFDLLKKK

As for `COc1ccccc1CNc1ncncc1-c1cccc(NS(C)(=O)=O)c1`, the figures for the activity change, negative = inhibition in experiment [1] and in [2] were -18.5% and 22.3%, respectively. In addition, the activity, negative = inhibition in experiment [3] is -7.42%. In addition, the Potency in experiment [4] was over 46 µM; in experiment [5], over 46 µM; in experiment [8], 0.251 µM (active). Further, the Potency result in experiment [6], in experiment [7], in [9] and in [10] was “inactive” each time. In addition, the outcome in experiment [11] was inactive.
`Cc1cccc(CNc2ccnc(-c3ccccc3Cl)n2)c1`: the activity change, negative = inhibition in experiment [1] was -2.43%; in [2] it was -3.52%. Also, the Potency in experiment [12] was 1.58 µM (active); in experiment [4] it was over 46 µM; in experiment [5], over 46 µM; in experiment [8], 3.98 µM (active); in [14], 1.26 µM (active); in [10], 28.2 µM (active). The activity, negative = inhibition in [3] was -10.7%. Further, the Potency entry in experiment [6], in [13], in experiment [9] and in experiment [15] was “inactive” each time. In [11], the result was inactive.
As to `Cc1noc(C)c1-c1nc(NCc2cccs2)c2ccccc2n1`, the Potency in experiment [16] is over 2.29 µM; in [12], 0.2 µM (active); in experiment [4], over 46 µM; in experiment [5], over 46 µM; in experiment [8] it was 6.31 µM (active); in [10] it was 10 µM (active). The activity change, negative = inhibition in [1] is 3.98%. In [3], the activity, negative = inhibition is -8.06%. The Potency entry in [6], in experiment [13] and in experiment [9] was “inactive” each time. Further, in [11], the result was inactive.
Take `Cc1noc(C)c1-c1nc(NCCN2CCOCC2)c2ccccc2n1`: the activity change, negative = inhibition in [1] was -2.23%. Besides, the Potency was 2.51 µM (active) in experiment [12], over 46 µM in [4], over 46 µM in experiment [5] and 7.94 µM (active) in experiment [14]. The activity, negative = inhibition in experiment [3] is -0.501%. For the same compound, the Potency entry in experiment [6], in [7], in [13], in experiment [9], in [15] and in [10] was “inactive” in each case. Also, the result in experiment [11] was inactive.
For `Clc1ccccc1-c1nc(NCc2cccs2)c2ccccc2n1`, the Potency in experiment [12] is 1 µM (active); in [4] it was over 46 µM; in experiment [5], over 46 µM; in experiment [8], 6.31 µM (active); in experiment [14] it was 7.94 µM (active); in experiment [9], 7.94 µM (active). Further, the Potency in experiment [15] is 12.6 µM (active); in [10], 14.1 µM (active). Also, the activity change, negative = inhibition in experiment [2] was -8.75%. Moreover, the activity, negative = inhibition in [3] was 0.228%. Besides, the Potency result in experiment [6] and in [13] was “inactive” throughout. Besides, the outcome in experiment [11] was inactive.
On to `Clc1ccccc1-c1nc(NCc2cccnc2)c2ccccc2n1`, for which the activity change, negative = inhibition in experiment [1] is -8.93%; in experiment [2] it was 17.1%. Besides, the Potency in experiment [12] is 0.631 µM (active); in experiment [4], over 46 µM; in experiment [5], over 46 µM; in experiment [8], 2.51 µM (active); in [9], 28.2 µM (active); in experiment [10], 20 µM (active). In [3], the activity, negative = inhibition is -13.8%. Further, the Potency result in experiment [6] and in experiment [13] was “inactive” throughout. Also, the outcome in experiment [11] was inactive.
In the case of `CN(C)C(=O)c1ccc(-c2cc(NCc3cccs3)ncn2)cc1`, the Potency in experiment [16] is over 11.4 µM; in [4], over 46 µM; in experiment [5], over 46 µM; in experiment [9], 20 µM (active). For the same compound, the activity change, negative = inhibition in experiment [1] was -17.2%; in experiment [2] it was 3.58%. Besides, the activity, negative = inhibition in [3] is 5.59%. Moreover, the Potency result in experiment [6] and in experiment [10] was “inactive” in each case. In experiment [11], the outcome was inactive.

Values taken from PubChem BioAssay (NCATS).
